PubChem BioAssay (EPA / NIEHS)
Results filed as inconclusive are left out. Active and inactive are the calls of the source. How the source made its calls, unless noted: active means hit-call score of the fitted dose curve at least 0.9, where 1 is the maximum; inconclusive means response in the unintended direction; inactive means score below 0.9.

Assays:
[1] = target: Cellular tumor antigen p53 (Homo sapiens) (UniProt P04637); test: TOX21_p53_BLA_p2_ratio: Tox21 HCT-116 p53 Agonism Beta-lactamase Assay, Ratio, Phase 2 (AID 2283592)
Chain of Cellular tumor antigen p53 (Homo sapiens) (P04637 whole entry, looked up): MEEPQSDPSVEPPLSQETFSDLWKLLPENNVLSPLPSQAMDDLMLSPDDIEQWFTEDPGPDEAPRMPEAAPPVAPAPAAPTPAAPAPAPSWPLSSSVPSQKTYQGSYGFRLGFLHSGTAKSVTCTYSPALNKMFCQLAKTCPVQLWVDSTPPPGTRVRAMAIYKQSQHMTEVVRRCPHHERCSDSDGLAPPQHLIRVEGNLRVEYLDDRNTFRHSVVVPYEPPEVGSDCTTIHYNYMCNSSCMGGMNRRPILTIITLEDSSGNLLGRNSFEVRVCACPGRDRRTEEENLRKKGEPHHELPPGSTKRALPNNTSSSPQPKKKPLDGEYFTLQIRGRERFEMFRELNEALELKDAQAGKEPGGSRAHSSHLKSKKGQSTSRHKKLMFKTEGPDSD
In short: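 Read-out is the blue/green (460/530 nm, 405 nm excitation) ratio after 2 h CCF4-AM loading, fitted as gain versus DMSO. Compounds, pinned at 217-fold dilution from DMSO stocks, stayed 16 h on HCT-116 beta-lactamase reporter cells seeded 5 h earlier.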

[2] = target: Cellular tumor antigen p53 (Homo sapiens) (UniProt P04637); test: TOX21_p53_BLA_p3_ratio: Tox21 HCT-116 p53 Agonism Beta-lactamase Assay, Ratio, Phase 3 (AID 2283596)
In short: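 Cells were seeded at 4000/well, rested 5 h at 37C, then dosed with DMSO compound solutions (217-fold dilution) for 16 h. CCF4-AM substrate was loaded for 2 h at room temperature, and the 460/530 nm emission ratio was fitted for gain of signal versus DMSO.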

[3] = TOX21_p53_BLA_p5_viability: Viability Assessment in the Tox21 HCT-116 p53 Agonism Beta-lactamase Assay, Phase 5 (AID 2283600)
In short: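 Viability came from CellTiter-Glo ATP luminescence, read after 30 min at room temperature. Before this, HCT-116 p53-bla cells (4000/well) had 16 hours of compound exposure at 37C, with DMSO stocks diluted 217-fold on transfer.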

[4] = target: Cellular tumor antigen p53 (Homo sapiens) (UniProt P04637); test: TOX21_p53_BLA_p4_ratio: Tox21 HCT-116 p53 Agonism Beta-lactamase Assay, Ratio, Phase 4 (AID 2283601)
In short: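 HCT116 cells carrying an inducible beta-lactamase reporter were plated at 4000 cells/well, rested 5 h, then exposed to compounds in DMSO (217-fold dilution) for 16 h at 37C. CCF4-AM substrate was loaded 2 h at room temperature; 460/530 nm emission ratio scored gain-of-signal versus DMSO.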

[5] = system: Brachyury (BRA) Protein Expression, Deisenroth Lab, TBXT (gene 6862); test: CCTE_Deisenroth_DEVTOX-GLR_legacy_Bra: (Legacy) CCTE's DevTox GLR-Endo Assay Evaluation of Brachyury (BRA) Protein Expression, Deisenroth Lab (AID 2284329; active means hit-call score of the fitted dose curve at least 0.9, where 1 is the maximum; inactive means score below 0.9)
In short: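 High-content imaging of fixed RUES2-GLR cells after a 48-hour differentiation with two compound exposures yields percent cells whose Bra signal exceeds pluripotent control median by 5x BMAD; values are baseline-corrected to DMSO.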

[6] = CCTE_Deisenroth_DEVTOX-GLR_legacy_CellCount: (Legacy) Viability Assessment in CCTE's DevTox GLR-Endo Assay, Deisenroth Lab (AID 2284331; active means hit-call score of the fitted dose curve at least 0.9, where 1 is the maximum; inactive means score below 0.9); details: actives raise or lower the signal
In short: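 Viability is taken from imaged nuclei counts in fixed RUES2-GLR cultures after 48 h of differentiation under two 24 h-spaced chemical exposures, 10 concentrations from 1 nM to 200 uM, gain or loss versus DMSO baseline.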

[7] = system: SRY-box transcription factor 17 (SOX17) Protein Expression, Deisenroth Lab, SOX17 (gene 64321); test: CCTE_Deisenroth_DEVTOX-GLR_legacy_Sox17: (Legacy) CCTE's DevTox GLR-Endo Assay Evaluation of SRY-box transcription factor 17 (SOX17) Protein Expression, Deisenroth Lab (AID 2284341; active means hit-call score of the fitted dose curve at least 0.9, where 1 is the maximum; inactive means score below 0.9); details: actives raise or lower the signal
In short: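 Endoderm-differentiation readout in RUES2-GLR human pluripotent cells at 48 h, concentrations spanning 1 nM - 200 uM. Sox17-positive cells divided by total cell count; gain or loss relative to DMSO solvent control, n=4 experimental replicates.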

[8] = system: SRY-box transcription factor 2 (SOX2) Protein Expression, Deisenroth Lab, SOX2 (gene 6657); test: CCTE_Deisenroth_DEVTOX-GLR_legacy_Sox2: (Legacy) CCTE's DevTox GLR-Endo Assay Evaluation of SRY-box transcription factor 2 (SOX2) Protein Expression, Deisenroth Lab (AID 2284346; active means hit-call score of the fitted dose curve at least 0.9, where 1 is the maximum; inactive means score below 0.9)
In short: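 Two exposures, 24 h apart, during 48 h defined-media differentiation of seeded RUES2-GLR cells; nuclei-stained cells imaged. Sox2 positivity called at 5x BMAD above endoderm control median, DMSO median subtracted.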

[9] = system: SRY-box transcription factor 2 (SOX2) Protein Expression, Deisenroth Lab, SOX2 (gene 6657); test: CCTE_Deisenroth_DEVTOX-GLR_Endo_SOX2: CCTE's DevTox GLR-Endo Assay Evaluation of SRY-box transcription factor 2 (SOX2) Protein Expression, Deisenroth Lab (AID 2284412)
In short: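 Endpoint is percent SOX2-positive cells (SOX2+ count/total cells) minus 0.2% DMSO control, from high-content imaging of fixed, nuclear-stained RUES2-GLR cells. Dosing twice at 24 h intervals over 48 h differentiation, 1 nM–200 uM in 10 points.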

[10] = system: SRY-box transcription factor 17 (SOX17) Protein Expression, Deisenroth Lab, SOX17 (gene 64321); test: CCTE_Deisenroth_DEVTOX-GLR_Endo_SOX17: CCTE's DevTox GLR-Endo Assay Evaluation of SRY-box transcription factor 17 (SOX17) Protein Expression, Deisenroth Lab (AID 2284413; active means hit-call score of the fitted dose curve at least 0.9, where 1 is the maximum; inactive means score below 0.9)
In short: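 Fluorescent microscopy of a SOX17 reporter in RUES2-GLR pluripotent cells scored endoderm differentiation after 48 h and two 24-h-spaced exposures. Values are percent change in SOX17+ population against 0.2% DMSO, n=4 experimental replicates.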

[11] = system: Brachyury (BRA) Protein Expression, TBXT (gene 6862); test: CCTE_Deisenroth_DEVTOX-GLR_Endo_BRA: CCTE's DevTox GLR-Endo Assay Evaluation of Brachyury (BRA) Protein Expression, Deisenroth Lab (AID 2284417; active means hit-call score of the fitted dose curve at least 0.9, where 1 is the maximum; inactive means score below 0.9)
In short: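 Read-out: BRA+ cell count divided by total cell count by high-content imaging (5 fields per well), expressed relative to 0.2% DMSO solvent control. RUES2-GLR cells dosed twice over a 48 h differentiation; concentrations 1 nM - 200 uM.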

[12] = CCTE_Deisenroth_DEVTOX-GLR_Endo_CellCount: Viability Assessment in CCTE's DevTox GLR-Endo Assay, Deisenroth Lab (AID 2284420; active means hit-call score of the fitted dose curve at least 0.9, where 1 is the maximum; inactive means score below 0.9)
In short: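 Percent change in nuclear-stain cell counts versus 0.2% DMSO, from high-content imaging over 5 fields per well. Over a 48 h endoderm differentiation, RUES2-GLR cells received two doses 24 h apart across a 1 nM–200 uM series, with n=4.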

[13] = system: SRY-box transcription factor 17 (SOX17) Protein Expression, Deisenroth Lab, SOX17 (gene 64321); test: CCTE_Deisenroth_DEVTOX-GLR_Pluri_SOX17: CCTE's DevTox GLR-Pluri Assay Evaluation of SRY-box transcription factor 17 (SOX17) Protein Expression, Deisenroth Lab (AID 2284427)
In short: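 The endpoint is SOX17+ cells as a fraction of cell count, corrected for the 0.2% DMSO control and obtained by high-content fluorescence imaging of fixed cells. Cells were RUES2-GLR under a 48-hour endoderm differentiation, dosed twice at 24-hour intervals over 1 nM–200 uM.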

[14] = system: SRY-box transcription factor 2 (SOX2) Protein Expression, Deisenroth Lab, SOX2 (gene 6657); test: CCTE_Deisenroth_DEVTOX-GLR_Pluri_SOX2: CCTE's DevTox GLR-Pluri Assay Evaluation of SRY-box transcription factor 2 (SOX2) Protein Expression, Deisenroth Lab (AID 2284428; active means hit-call score of the fitted dose curve at least 0.9, where 1 is the maximum; inactive means score below 0.9)
In short: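 Percent SOX2+ cells (SOX2+ count per total cells, fluorescent imaging) in RUES2-GLR human pluripotent line, expressed relative to 0.2% DMSO. Compounds dosed twice at 24 h intervals during 48 h, 1 nM - 200 uM, 10 concentrations.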

[15] = CCTE_Deisenroth_DEVTOX-GLR_Pluri_CellCount: Viability Assessment in CCTE's DevTox GLR-Pluri Assay Evaluation of Total Cell Counts, Deisenroth Lab (AID 2284430; active means hit-call score of the fitted dose curve at least 0.9, where 1 is the maximum; inactive means score below 0.9)
In short: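 Cytotoxicity readout: fluorescent nuclei counts by high-content imaging, expressed as percent change relative to 0.2% DMSO. Human RUES2-GLR pluripotent line differentiated 48 h, dosed twice at 24-h intervals across 1 nM - 200 uM (10 points).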

[16] = TOX21_p53_BLA_p4_viability: Viability Assessment in the Tox21 HCT-116 p53 Agonism Beta-lactamase Assay, Phase 4 (AID 2283597);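 further: hits lower the luminescence signal meaning cytotoxicity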
In short: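 Cytotoxicity as reduced cellular ATP (CellTiter-Glo luminescence, 30 min room temperature), measured in the same wells following the CCF4 FRET p53 reading. Human HCT-116 cells received compounds in DMSO (217-fold dilution) for 16 h.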

[17] = target: Cellular tumor antigen p53 (Homo sapiens) (UniProt P04637); test: TOX21_p53_BLA_p5_ratio: Tox21 HCT-116 p53 Agonism Beta-lactamase Assay, Ratio, Phase 5 (AID 2283599)
In short: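 HCT-116 cells carrying a p53-inducible beta-lactamase reporter were seeded at 4000 cells/well and dosed after 5 h with compound in DMSO (217-fold dilution). After 16 h at 37C, CCF4-AM substrate was added for 2 h, and the 460/530 nm emission ratio was scored as gain-of-signal versus DMSO.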

Measured: outcome

CC1(C)S[C@@H]2[C@H](NC(=O)Cc3ccccc3)C(=O)N2[C@H]1C(=O)O
not listed: [16] | [17]
inactive: all other assays above

C=CCc1ccccc1OCC(O)CNC(C)C (centres undefined)
inactive: [1] | [2] | [4]

CN1CC(=O)N=C1N
inactive: [1] | [16] | [17]

O=c1[nH][nH]c2ccccc12
inactive: [1] | [2] | [4]

Cc1cccc(C)c1OCC(C)N (centres undefined)
inactive: [1] | [2] | [4]

Brc1ccc(-c2ccccc2)cc1
inactive: [1] | [2] | [4]

Nc1ncnc2c1ncn2[C@@H]1O[C@H](COP(=O)(O)O)[C@@H](O)[C@H]1O
inactive: [1] | [2] | [4]

CCCCCO
inactive: [1] | [2] | [4]

NC(=O)Cc1cccc(C(=O)c2ccccc2)c1N
inactive: [1] | [2] | [4]

CCn1ccnc1CC1COc2ccccc2O1 (centres undefined)
inactive: [1] | [16] | [17] | [3] | [4]

CCCCCCCCCCCCCCCCCC(=O)OCCO
inactive: [1] | [16] | [17] | [3] | [4]

CC(=O)CCC=C(C)CC/C=C(\C)CC/C=C(\C)CCC=C(C)C
inactive: [1] | [2] | [4]

CN1CCN(c2c(F)cc3c(=O)c(C(=O)O)cn4c3c2OCN4C)CC1
inactive: [1] | [16] | [17]

C=N[C@@H](C(=O)N[C@@H]1C(=O)N2[C@@H]1SC(C)(C)[C@@H]2C(=O)O)c1ccccc1
inactive: [1] | [16] | [17] | [3]
